Source: PubChem BioAssay
Only some compounds are listed: those with a hit (about 12% of all), similar ones and a draw of the others.
PLK1 PBD inh: qHTS for Inhibitors of PLK1-PDB (polo-like kinase 1 - polo-box domain): Primary Screen; AID 720504, 2013; Potency, µM, for inactives: max response, negative = inhibition, actives largely listed as inhibitors; Serine/threonine-protein kinase PLK1 (Homo sapiens), P53350; Plk1 PBD binding of FITC phosphopeptide, fluorescence polarization; 360,000 compounds, 2.8% hits; further: series mostly up to about 57 µM; on the % scale 0 is the no-effect control and ±100 the full control effect; nearly all actives have a fitted effect of over 65% in size
Target sequence (P53350 whole entry, looked up, the tested form may be a part): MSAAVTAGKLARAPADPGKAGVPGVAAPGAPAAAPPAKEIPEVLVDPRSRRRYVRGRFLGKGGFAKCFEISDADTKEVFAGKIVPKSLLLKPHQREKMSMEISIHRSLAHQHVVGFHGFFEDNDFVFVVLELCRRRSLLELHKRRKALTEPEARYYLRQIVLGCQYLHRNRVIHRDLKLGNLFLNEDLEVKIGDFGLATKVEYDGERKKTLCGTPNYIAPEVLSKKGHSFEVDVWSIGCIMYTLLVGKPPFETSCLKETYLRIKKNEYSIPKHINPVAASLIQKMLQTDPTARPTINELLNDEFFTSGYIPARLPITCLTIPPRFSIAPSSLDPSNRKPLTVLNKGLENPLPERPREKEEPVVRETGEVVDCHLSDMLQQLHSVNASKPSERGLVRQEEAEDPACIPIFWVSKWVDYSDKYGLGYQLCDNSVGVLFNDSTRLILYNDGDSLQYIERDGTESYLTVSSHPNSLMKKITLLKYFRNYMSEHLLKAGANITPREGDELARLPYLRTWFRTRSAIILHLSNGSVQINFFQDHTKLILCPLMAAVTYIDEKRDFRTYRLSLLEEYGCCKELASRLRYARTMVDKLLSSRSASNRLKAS
BAZ2B block: qHTS Assay for Inhibitors of BAZ2B. Bromodomain adjacent to zinc finger domain protein 2B (Homo sapiens), Q9UIF8. AlphaScreen BAZ2B-H3K14Ac peptide displacement. Potency, µM (titrated, usually from 114 µM), inactives show at the top dose activity change, negative = inhibition, usual class: inhibitors. 360,000 compounds, 4.4% hits. AID 504333, 2011; further: on the % scale 0 is the no-effect control and ±100 the full control effect; nearly all actives have a fitted effect of over 60% in size
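Protein-peptide AlphaScreen: BAZ2B 50 nM, b-H3K14Ac 50 nM, 1x PBS pH 7.4 + 0.01% Tween-20. Preincubation 30 min RT; cpd 30 min RT (top 110 uM); beads 20 min RT, light-protected.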
HP1b chromo inh: HTS for Inhibitors of HP1-beta Chromodomain Interactions with Methylated Histone Tails | Chromobox protein homolog 1 (Homo sapiens), P83916 | AlphaScreen HP1-beta / biotin-H3K9me3 peptide binding | Potency, µM (top dose mostly 114 µM), inactives show at the top dose activity change, negative = inhibition, actives largely listed as inhibitors | 390,000 compounds, 0.56% hits; further: nearly all actives have a fitted effect of over 70% in size
Target sequence (P83916 whole entry, looked up): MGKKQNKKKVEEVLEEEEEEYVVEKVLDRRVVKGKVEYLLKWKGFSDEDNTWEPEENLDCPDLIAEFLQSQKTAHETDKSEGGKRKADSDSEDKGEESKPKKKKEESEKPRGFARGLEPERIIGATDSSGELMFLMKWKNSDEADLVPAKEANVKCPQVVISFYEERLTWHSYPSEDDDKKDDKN
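Compound inhibition of the preformed complex between 50 nM HP1-beta and 50 nM biotinylated H3K9me3 peptide was read by AlphaScreen. Buffer was PBS pH 7.4 with 0.01% Tween-20. Incubations ran 30 min at room temperature, with 10 ug/mL donor/acceptor beads.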
Sfp PPTase inh: qHTS Assay for Inhibitors of Bacillus subtilis Sfp phosphopantetheinyl transferase (PPTase); 4'-phosphopantetheinyl transferase ffp (Bacillus subtilis), Q9F4F7; Biochemical Sfp PPTase activity, qHTS; Potency, µM, inactives show largest response in the series, negative = inhibition, most hits filed as inhibitors; 310,000 compounds, 3.5% hits; AID 1490, 2009;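 further: the enzyme is Sfp with the accession as filed and its product quenches rhodamine fluorescence; 0% = enzyme reaction without inhibitor and -100% = no enzyme wells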
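Compounds were incubated with enzyme (final 15 nM) for 15 min at room temperature before substrate addition started the reaction. Fluorescence at 525 nm excitation, 598 nm emission was recorded immediately and after 30 minutes.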
JMJD2A Tudor: qHTS Assay for Inhibitors of JMJD2A-Tudor Domain. Lysine-specific demethylase 4A (Homo sapiens), O75164. AlphaScreen JMJD2A-Tudor / H3K4me3 peptide binding. Potency, µM (doses to about 114 µM), inactives show at the highest dose activity change, negative = inhibition, actives largely listed as inhibitors. 390,000 compounds, 4.4% hits. AID 504339, 2011; further: on the % scale 0 is the no-effect control and ±100 the full control effect; nearly all actives have a fitted effect of over 50% in size
G9a block: qHTS Assay for Inhibitors of Histone Lysine Methyltransferase G9a | 350,000 compounds, 8.8% hits | Potency, µM (titrated, usually from 102 µM), inactives show at the highest dose activity, negative = inhibition, usual class: inhibitors | AID 504332, 2011 | G9a H3K9 monomethylation, AlphaScreen, 2 h | Histone-lysine N-methyltransferase EHMT2 (Homo sapiens), Q96KQ7; further: on the % scale 0 is the no-effect control and ±100 the full control effect; nearly all actives have a fitted effect of over 75% in size
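AlphaScreen read-out: biotin-H3K9 peptide (500 nM) methylation by 20 nM enzyme with 20 uM SAM, 2 h at room temperature after 15 min compound preincubation; anti-monomethyl H3K9 antibody plus donor/acceptor beads, 10 min dark.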
The depositor's hits bear a star; u = inconclusive; x = not tested or not shown; [ ] = dose if it differs, or a comment. The call rests on the fitted dose curve; in most records, active means well fitted curve in the direction sought with a large enough effect; inconclusive means small, poorly fitted or top-dose-only effect, or another doubt; inactive means no such curve, though single readings can be large; an effect the other way counts as inactive or inconclusive. Potency means the concentration at half of the fitted maximal effect.

SMILES	PLK1 PBD inh	BAZ2B block	HP1b chromo inh	Sfp PPTase inh	JMJD2A Tudor	G9a block
Cc1cccc(/C=C/C(=O)c2ccc([N+](=O)[O-])o2)c1	u	u	17.2%	x	-31.9%	-16.9%[2.33 µM]
CCOC(=O)C(=O)Cc1nc2ccccc2s1	-10.4%	u	13.7%	1.5%	-29.5%	50.1µM*
COc1cccc(C(=O)NCC(=O)NCc2cc(=O)n(C)c(=O)n2C)c1	-1.6%	-3.8%[57.1 µM]	37.7%	3.2%	-6.2%	24.0%
O=C(O)C(Cc1ccccc1)N1C(=O)c2c(Cl)c(Cl)c(Cl)c(Cl)c2C1=O (centres undefined)	u	x	-3.6%	x	89.1µM*	x
COc1ccc(/C=C(/C#N)C(=O)Nc2ccc(C)cc2C)cc1C(=O)O	-10.4%	-7.2%	35.3%	5.3%	-15.2%	-12.9%[12.7 µM]
CCOC(=O)c1ccc2c(c1)nc(SCC(=O)N1CCCCC1)n2CC	1.4%	-0.8%	20.2%	9.8%	-8.6%	-30.0%
Cc1ccc(/C=N/n2c(-c3ccco3)n[nH]c2=S)s1	-7.1%	-13.9%	13.8%	u	20µM*	1.26µM*
O=C1c2c(-c3ccc(Br)cc3)noc2CCN1Cc1cn(-c2ccc(Cl)cc2)nn1	6.5%	x	x	x	x	x
COc1ccccc1C(=O)NCCC(=O)NC(C)c1ccc(-n2ccnc2)cc1 (centres undefined)	2.1%	-14.4%	35.0%	x	-15.8%	20µM*
Cc1ccc(-n2nc3ccc(NC(=O)c4ccc5c(c4)OCO5)cc3n2)cc1	-2.8%	-5.6%	16.5%	3.4%	-13.9%	70.8µM*
C[N+]1(CC2COC(c3ccccc3)(C3CCCCC3)O2)CCCCC1 (centres undefined)	x	x	x	2.6%	x	u
COc1nc(-c2ccccc2)cc(-c2ccc(OC)c(OC)c2)n1	1.4%	20.8%	99.1%	u	27.6%	-49.2%[2.33 µM]
Cc1c(NC(=S)Nc2cccc(Cl)c2)c(=O)n(-c2ccccc2)n1C	-7.7%	2.7%	6.9%	-2.1%	-8.5%	-25.7%
CCCc1cc(C(=O)N2CCCC(Nc3ccc(C)c(C)c3)C2)n(C)n1 (centres undefined)	-9.9%	-30.1%	-17.2%	5.0%	-30.6%	44.7µM*
O=C(NCc1ccco1)c1ccc(Cn2c(=O)c3sccc3n(Cc3cccc(F)c3)c2=O)cc1	-2.3%	27.7%	33.4%	u	-19.3%	8.8%
O=C(NCc1ccco1)c1cc(-c2ccccn2)nc2ccccc12	-8.1%	-2.8%	13.7%	-8.9%	-22.7%	79.4µM*
CCOC(=O)c1c(NC(=O)CSc2ccccc2C(=O)O)sc(C)c1C	-16.8%	50.1µM*	-1.1%	4.8%	-30.1%	-38.0%
CCc1ccc2[nH]c3nc(SCCN4CCOCC4)nnc3c2c1	23.8µM*	5.3%	21.7%	-27.7%	1.0%	x
CC1=C(C)/C(=N\OS(=O)(=O)c2ccc(C)cc2)C=CC1=O	u	25.1µM*	u	31.6µM*	56.2µM*	20µM*
CC(c1ccccc1)C(NC(=O)OCC1c2ccccc2-c2ccccc21)C(=O)O (centres undefined)	-1.4%	3.0%	26.1%	x	0.0%	-8.9%[2.33 µM]
O=S(=O)(Nc1ccc2c(c1)OCCO2)c1cccc(F)c1	4.9%	-3.4%	31.6%	13.7%	-7.0%	-5.1%[59 µM]
C/C(=N\NC(=O)CNC(=O)c1ccc(F)cc1)c1ccco1	-3.4%	-18.8%	29.9%	7.0%	-3.5%	-8.5%
Cc1c(NC(=S)N/N=C\c2ccccc2O)c(=O)n(-c2ccccc2)n1C	-7.7%	3.16µM*	37.9%	13.0%	39.8µM*	9.7%[59 µM]
CC(=O)N1CCCc2cc(S(=O)(=O)N3CCCCC3)ccc21	x	-1.2%	30.0%[57 µM]	x	-2.3%	7.6%[59 µM]
O=C(CN1CCN(Cc2ccc(F)cc2Cl)C1=O)NCCc1ccccc1	1.7%	11.8%	25.6%	-9.5%	-29.7%	u
SMILES	PLK1 PBD inh	BAZ2B block	HP1b chromo inh	Sfp PPTase inh	JMJD2A Tudor	G9a block
CCCCn1c(=O)nc2n(-c3ccc(Cl)cc3)c3ccccc3cc-2c1=O	-7.9%	6.7%	34.3%	-28.0%	4.1%	39.8µM*
Nc1ccc(S(=O)(=O)NC2=NCCCCC2)cc1	-8.3%	-1.8%	27.8%	-3.4%	-7.6%	x
Cc1ncc(S(=O)(=O)c2ccccc2)c(-c2ccc(Cl)cc2Cl)n1	1.9%	-7.4%	27.7%	-12.8%	-14.5%	-3.2%[59 µM]
Cc1ccc(OCC(=O)N(Cc2ccc(C)o2)C2CCS(=O)(=O)C2)cc1 (centres undefined)	26.7µM*	-13.1%[57.1 µM]	6.9%	-4.7%	u	-5.3%
CC(C)(NO)/C(=N\O)c1ccccc1	-3.7%	39.8µM*	70.8µM*	-6.7%	12.6µM*	10µM*
COC(=O)c1ccc2c(=O)n(CCN3CCOCC3)c(SCC(=O)Nc3ccccc3OC)nc2c1	0.5%	x	x	x	x	x
C/C(=N\Nc1nc2ccccc2[nH]1)c1ccc(Cl)s1	-7.7%	u	-10.5%	-10.3%	u	20µM*
Cc1oc(-c2cccc(Cl)c2)nc1CN1CCC(C(=O)NC(C)c2ccccc2)CC1 (centres undefined)	x	-25.6%	22.9%	x	-15.2%	-2.9%[59 µM]
Cc1ccc(NC(=O)C2CCN(S(=O)(=O)c3ccc(N4CCCC4=O)cc3)CC2)cc1Cl	-9.9%	-0.6%	14.6%[57 µM]	9.1%	-7.0%	5.6%
CCOc1cc(C(=O)Nc2ccc3c(c2)OCO3)ccc1OC(F)F	-0.2%	1.2%	14.3%	8.9%	0.0%	-26.1%[59 µM]
COc1ccc(CCNC(=O)CN2c3cccc4cccc(c34)S2(=O)=O)cc1OC	2.6%	-1.7%	48.2%	-6.5%	3.5%	-9.7%
Cc1ccc(C)c(C(=O)c2c(C)nc3sccn23)c1	-1.1%	22.1%	23.9%	0.3%	-4.8%	8.4%[59 µM]
c1ccc2c(OCCCN3CCCCCC3)cccc2c1	-20.6%	56.2µM*	u	-6.5%	22.4µM*	x
COc1ccc(/C=C2\SC(=S)N(CCC(=O)Nc3ccc(C(=O)O)cc3)C2=O)cc1	-29.8%	35.5µM*	50.1µM*	-3.1%	-100.7%	20.2%[0.501 µM]
